# PubChem BioAssay (NCATS)
# Values without a mark were called inactive. Records with an inconclusive call do not appear. Active and inactive are the calls of the source. Unless noted, calls come from the whole dose curve; as a rule, active = well fitted curve in either direction with a large enough effect (not every such curve was filed as active); inconclusive = small, poorly fitted or top-dose-only effect, or another doubt; inactive = flat fitted curve, though single readings scatter.
# Legend:
# [1] = molecular target: Lysosomal acid glucosylceramidase (Homo sapiens) (UniProt P04062); assay: Glucocerebrosidase-p2 (AID 348; in the data active = potency below about 10 µM; note: potency is the fitted concentration of half-maximal effect); conditions: purified GBA, blue fluorogenic substrate, 40 min
# Procedure, shortened: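 Normal human glucocerebrosidase (0.2 nM) with blue fluorogenic substrate (80 uM final) in citrate/phosphate pH 5.9 with 10mM sodium taurocholate, 0.01% tween-20; 40 min RT, NaOH/glycine stop; fluorescence Ex 365/Em 440; AC50 from a titration from 0.6 nM upwards.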
# [2] = AP1 Signaling Pathway (AID 357); conditions: ME-180 AP-1-bla reporter, EGF-induced, beta-lactamase ratio, 5 h; at 7.69 µM (top of the series) unless noted;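 note: ME-180 reporter cells stimulated with EGF at its EC50 level; % is set by controls: 0 for no effect and ±100 for the full control effect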
# Procedure, shortened: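 In this screen, ME-180 cells in Opti-MEM with 0.5% dialyzed FBS received EC50 EGF and compound titrations for 5 h. AP-1 reporter beta-lactamase was detected via CCF4 ratio, giving AC50 for positive and negative modulators.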
# [3] = molecular target: Cytochrome P450 1A2 (Homo sapiens) (UniProt P05177); assay: p450-cyp1a2 (AID 410; calls by dose curve; note: potency is the fitted concentration of half-maximal effect;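 for activity change, negative = inhibition: -100% = full effect of reference inhibitor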); conditions: recombinant CYP1A2, luciferin-ME demethylation, luminescence; series mostly up to 11.4 µM
# Procedure, shortened: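 20nM CYP1A2, 100uM Luciferin-ME (=Km), 100mM KPO4; cpd 10 min RT; +NADPH regen, 60 min RT; stop/detect 20 min; luminescence. Normalized to furafylline 57 uM = full inhibition.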
# [4] = NFAT Signaling Pathway (AID 444); conditions: Jurkat NFAT-bla M1, carbachol, beta-lactamase ratio, 5 h; at 7.69 µM (top of the series) unless noted;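 note: carbachol stimulus at about its EC50 of 1 µM final; % is set by controls: 0 for no effect and ±100 for the full control effect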
# Procedure, shortened: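 Jurkat cells with NFAT-driven β-lactamase reporter and co-expressed M1 receptor, stimulated with carbachol (final 1 uM, ~EC50), compound titration, 5 h at 37 °C. CCF4 loaded 1 h at RT; 460/530 nm ratio gave %activity and AC50.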
# [5] = Stat Signaling Pathway (AID 446); conditions: ME-180 (cervical carcinoma) SIE beta-lactamase reporter, IL-6 stimulated, 5 h; at 7.69 µM (top of the series) unless noted;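 note: ME-180 cervical cancer cells given 40 pM IL-6 alongside compound; SIE-controlled beta-lactamase reporter measured as 460/530 nm FRET emission ratio; % is set by controls: 0 for no effect and ±100 for the full control effect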
# Procedure, shortened: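 Compound effects on IL-6-induced STAT reporter activity were measured in ME-180 cells. After overnight culture, cells were co-treated with 40 pM IL-6 for 5 hrs before beta-lactamase substrate loading at room temperature.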
# [6] = molecular target: Glucocorticoid receptor (Homo sapiens) (UniProt P04150); assay: GR-GFP Redistribution (AID 450;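 active = compounds whose dose series gives a full or clear partial fitted curve of increased nuclear translocation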; note: potency is the fitted concentration of half-maximal effect); conditions: U2OS GR-GFP nuclear translocation, laser cytometry, 2 h
# [7] = molecular target: Glucocorticoid receptor (Homo sapiens) (UniProt P04150); assay: GR-EFC Redistribution (AID 451; calls by dose curve; note: potency is the fitted concentration of half-maximal effect); conditions: CHO-K1 GR-EFC translocation, beta-gal luminescence, 2 h
# Procedure, shortened: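 CHO-K1 cells expressing nuclear EA and GR-ED fragments of b-gal; compounds titrated up to 46 uM final, 2 h at 37 C. GR nuclear translocation read as complemented b-gal luminescence after 1 h RT detection.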
# [8] = molecular target: Mitogen-activated protein kinase 10 (Mus musculus) (UniProt Q61831); assay: JNK3 AlphaScreen Assay (AID 530); conditions: JNK3 lysate, c-Jun phosphorylation; series mostly up to 11.4 µM;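 note: kinase came from lysate of stimulated human HepG2 cells; signal reports phosphorylation of biotinylated GST-cJun 1-79 at Ser73 with 10 µM ATP; % is set by controls: 0 for no effect and ±100 for the full control effect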
# Procedure, shortened: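 HepG2 lysate (IL-1b/TNFa pre-activated) + biotin-GST-cJun 1-79 + anti-pSer73 cJun; cpd titration, 15 min RT; ATP 10 uM start; Tris pH 7.6, MgCl2, DTT, vanadate; beads in EDTA buffer; AlphaScreen.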
# [9] = molecular target: 3',5'-cyclic-AMP phosphodiesterase 4B (Homo sapiens) (UniProt Q07343); assay: qHTS Assay for Inhibitors of PDE-IV (AID 607; active = well fitted activation curve with a large enough effect in the main read-out, with a control signal flat, not every such curve was filed as active; note: % of control where 0% means no effect); conditions: HEK293 ACTOne CNG channel cells, membrane potential fluorescence; series mostly up to 22.9 µM
# Procedure, shortened: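 ACTOne HEK293 cells carry a modified cAMP-gated CNG channel and express endogenous PDE4; plated 1000 cells/well, compounds up to 22.9 uM final. Membrane-potential dye fluorescence (ex 535/em 590) was read; parental cells received 10 uM forskolin + 100 uM RO 20-1724.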
# [10] = molecular target: Cytochrome P450 3A4 (Homo sapiens) (UniProt P08684); assay: qHTS Assay for Inhibitors and Substrates of Cytochrome P450 3A4 (AID 884; active = well fitted curve in the direction sought with a large enough effect; an effect the other way counts as inactive or inconclusive; note: nearly all actives have a fitted effect of over 50% in size; note: potency is the fitted concentration of half-maximal effect); conditions: recombinant CYP3A4, Luciferin-PPXE luminescence; series mostly up to 57.1 µM
# Procedure, shortened: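 Luminescent readout of luciferin produced by CYP3A4 (20 nM) dealkylation of Luciferin-PPXE, 25 uM (its KM). NADPH-driven reaction ran 60 min at RT after 10 min compound preincubation; data scaled to 57 uM ketoconazole as 100% inhibition.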
# [11] = molecular target: Cytochrome P450 2C9 (Homo sapiens) (UniProt P11712); assay: qHTS Assay for Inhibitors and Substrates of Cytochrome P450 2C9 (AID 883; active = well fitted curve in the direction sought with a large enough effect; an effect the other way counts as inactive or inconclusive; note: nearly all actives have a fitted effect of over 60% in size; note: potency is the fitted concentration of half-maximal effect); conditions: recombinant CYP2C9, luciferin-H luminescence, 60 min; series mostly up to 11.4 µM
# Procedure, shortened: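 Human CYP2C9 (10nM) with Luciferin-H at 100uM (its KM) in 25mM KPO4; compound preincubated 10 min at 37C, then NADPH regeneration for 60 min at 37C. Luciferin read by luminescence after detection reagent; normalized to 57uM sulphaphenazole as full inhibition.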
# [12] = molecular target: Cytochrome P450 2C19 (Homo sapiens) (UniProt P33261); assay: qHTS Assay for Inhibitors and Substrates of Cytochrome P450 2C19 (AID 899; active = well fitted curve in the direction sought with a large enough effect; an effect the other way counts as inactive or inconclusive; note: nearly all actives have a fitted effect of over 60% in size; note: potency is the fitted concentration of half-maximal effect); conditions: recombinant CYP2C19, luciferin-H EGE luminescence; series mostly up to 11.4 µM
# Procedure, shortened: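 5 nM human CYP2C19 with 10uM Luciferin-H EGE (at KM) in 50mM KPO4, compound preincubated 10 min at 37C, then NADPH regeneration for 60 min at 37C. Luciferin read by luminescence after detection reagent; normalized to 57uM ketoconazole as full inhibition.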
# [13] = molecular target: Cytochrome P450 3A4 (Homo sapiens) (UniProt P08684); assay: qHTS Assay for Activators of Cytochrome P450 3A4 (AID 885; active = well fitted curve in the direction sought with a large enough effect; an effect the other way counts as inactive or inconclusive; note: nearly all actives have a fitted effect of over 65% in size); conditions: recombinant CYP3A4, Luciferin-PPXE luminescence, 60 min; series mostly up to 11.4 µM
# Procedure, shortened: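 CYP3A4 activity: Luciferin-PPXE O-dealkylation, 25uM substrate, 200mM KPO4, RT throughout. Read-out is luciferase luminescence; higher values reflect activation.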
# [14] = molecular target: Cytochrome P450 2D6 (Homo sapiens) (UniProt P10635); assay: qHTS Assay for Inhibitors and Substrates of Cytochrome P450 2D6 (AID 891; active = well fitted curve in the direction sought with a large enough effect; an effect the other way counts as inactive or inconclusive; note: potency is the fitted concentration of half-maximal effect; nearly all actives have a fitted effect of over 60% in size); conditions: recombinant CYP2D6, luciferin-ME EGE luminescence; series mostly up to 11.4 µM
# Procedure, shortened: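 Luminescent read-out of luciferin formed by 5 nM human CYP2D6 demethylating 30 uM Luciferin-ME EGE (Km level) over 60 min at room temperature after NADPH regeneration addition. Data normalized to full inhibition by 1.43 uM quinidine.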
# Cytochrome P450 3A4 (Homo sapiens), sequence (P08684 whole entry, looked up): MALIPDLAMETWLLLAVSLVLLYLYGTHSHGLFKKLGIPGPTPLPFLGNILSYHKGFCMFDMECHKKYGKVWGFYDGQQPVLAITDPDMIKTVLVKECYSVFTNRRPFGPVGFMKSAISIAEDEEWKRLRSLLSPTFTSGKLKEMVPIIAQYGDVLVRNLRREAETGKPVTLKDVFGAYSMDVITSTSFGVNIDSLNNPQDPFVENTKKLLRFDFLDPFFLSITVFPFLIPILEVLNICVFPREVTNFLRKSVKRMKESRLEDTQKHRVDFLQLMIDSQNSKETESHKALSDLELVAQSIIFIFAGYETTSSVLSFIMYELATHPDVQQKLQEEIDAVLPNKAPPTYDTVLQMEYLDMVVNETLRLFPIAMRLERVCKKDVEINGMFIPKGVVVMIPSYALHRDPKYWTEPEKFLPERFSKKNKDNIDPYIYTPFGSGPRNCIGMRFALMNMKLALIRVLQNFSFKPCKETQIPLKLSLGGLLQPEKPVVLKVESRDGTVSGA
# 3',5'-cyclic-AMP phosphodiesterase 4B (Homo sapiens), sequence (Q07343 whole entry, looked up): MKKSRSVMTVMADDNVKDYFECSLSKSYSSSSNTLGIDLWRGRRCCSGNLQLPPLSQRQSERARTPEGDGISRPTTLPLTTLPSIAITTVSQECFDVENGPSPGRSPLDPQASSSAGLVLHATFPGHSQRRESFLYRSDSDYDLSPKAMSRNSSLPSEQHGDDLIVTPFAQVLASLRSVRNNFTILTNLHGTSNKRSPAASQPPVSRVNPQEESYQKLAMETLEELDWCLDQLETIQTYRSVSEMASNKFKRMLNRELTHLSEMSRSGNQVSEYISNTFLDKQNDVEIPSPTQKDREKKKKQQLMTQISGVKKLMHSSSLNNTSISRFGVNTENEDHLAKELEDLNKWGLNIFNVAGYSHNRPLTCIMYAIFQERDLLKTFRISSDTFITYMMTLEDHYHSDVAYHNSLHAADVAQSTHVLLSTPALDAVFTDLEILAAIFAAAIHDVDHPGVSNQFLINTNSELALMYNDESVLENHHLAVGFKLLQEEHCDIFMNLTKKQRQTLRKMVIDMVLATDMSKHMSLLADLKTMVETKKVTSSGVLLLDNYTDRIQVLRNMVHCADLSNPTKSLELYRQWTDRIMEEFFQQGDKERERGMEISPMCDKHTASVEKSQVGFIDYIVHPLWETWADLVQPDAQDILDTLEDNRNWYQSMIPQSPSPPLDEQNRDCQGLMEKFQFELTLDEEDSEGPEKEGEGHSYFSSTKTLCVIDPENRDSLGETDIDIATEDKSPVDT
# Cytochrome P450 2C9 (Homo sapiens), sequence (P11712 whole entry, looked up): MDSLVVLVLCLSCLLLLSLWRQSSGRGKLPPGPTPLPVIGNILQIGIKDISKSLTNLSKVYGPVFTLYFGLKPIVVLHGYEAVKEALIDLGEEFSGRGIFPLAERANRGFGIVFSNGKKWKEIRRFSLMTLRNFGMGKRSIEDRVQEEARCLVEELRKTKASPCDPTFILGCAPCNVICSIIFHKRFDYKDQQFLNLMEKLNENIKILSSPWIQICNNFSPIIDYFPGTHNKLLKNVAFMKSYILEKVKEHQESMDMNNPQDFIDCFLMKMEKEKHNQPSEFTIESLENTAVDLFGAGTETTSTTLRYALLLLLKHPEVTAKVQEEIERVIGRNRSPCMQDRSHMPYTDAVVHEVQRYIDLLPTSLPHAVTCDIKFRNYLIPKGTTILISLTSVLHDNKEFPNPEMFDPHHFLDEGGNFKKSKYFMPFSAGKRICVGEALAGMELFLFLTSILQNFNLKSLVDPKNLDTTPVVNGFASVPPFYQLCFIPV
# Glucocorticoid receptor (Homo sapiens), sequence (P04150 whole entry, looked up, the tested form may be a part): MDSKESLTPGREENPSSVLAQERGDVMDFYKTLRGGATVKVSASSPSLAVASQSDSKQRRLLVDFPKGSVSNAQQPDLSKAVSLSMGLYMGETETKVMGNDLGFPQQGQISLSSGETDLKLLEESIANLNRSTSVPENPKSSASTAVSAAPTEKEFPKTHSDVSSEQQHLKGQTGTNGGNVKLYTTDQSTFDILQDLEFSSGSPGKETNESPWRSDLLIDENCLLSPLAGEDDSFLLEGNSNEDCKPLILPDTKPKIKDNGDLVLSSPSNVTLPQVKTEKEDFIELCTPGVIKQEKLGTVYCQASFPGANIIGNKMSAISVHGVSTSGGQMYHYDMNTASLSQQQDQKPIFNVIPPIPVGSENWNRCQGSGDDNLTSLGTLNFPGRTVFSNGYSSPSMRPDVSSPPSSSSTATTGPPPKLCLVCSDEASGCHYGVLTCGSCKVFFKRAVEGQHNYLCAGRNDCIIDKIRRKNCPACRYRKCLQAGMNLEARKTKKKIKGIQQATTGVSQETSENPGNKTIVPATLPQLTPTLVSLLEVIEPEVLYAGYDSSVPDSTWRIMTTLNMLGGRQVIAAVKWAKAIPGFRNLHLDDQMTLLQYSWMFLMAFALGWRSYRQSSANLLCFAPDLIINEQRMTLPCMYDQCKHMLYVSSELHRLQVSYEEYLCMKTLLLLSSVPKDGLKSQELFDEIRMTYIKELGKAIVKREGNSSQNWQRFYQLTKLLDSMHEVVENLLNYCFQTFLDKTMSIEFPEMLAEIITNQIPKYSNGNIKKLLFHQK
# Cytochrome P450 2D6 (Homo sapiens), sequence (P10635 whole entry, looked up): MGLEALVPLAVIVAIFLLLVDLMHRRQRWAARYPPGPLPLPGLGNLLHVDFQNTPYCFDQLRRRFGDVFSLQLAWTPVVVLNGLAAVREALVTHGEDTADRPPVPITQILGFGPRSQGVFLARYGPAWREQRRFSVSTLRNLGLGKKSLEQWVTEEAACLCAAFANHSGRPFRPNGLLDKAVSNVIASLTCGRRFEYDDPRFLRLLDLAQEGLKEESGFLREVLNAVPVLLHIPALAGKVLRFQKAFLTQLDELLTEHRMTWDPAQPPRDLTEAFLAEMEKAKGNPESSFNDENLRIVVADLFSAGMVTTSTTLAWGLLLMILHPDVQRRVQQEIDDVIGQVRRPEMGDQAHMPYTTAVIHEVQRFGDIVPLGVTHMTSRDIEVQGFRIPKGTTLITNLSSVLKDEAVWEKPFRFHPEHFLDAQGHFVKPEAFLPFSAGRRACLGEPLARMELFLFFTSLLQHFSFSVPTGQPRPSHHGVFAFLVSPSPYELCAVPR
# Lysosomal acid glucosylceramidase (Homo sapiens), sequence (P04062 whole entry, looked up): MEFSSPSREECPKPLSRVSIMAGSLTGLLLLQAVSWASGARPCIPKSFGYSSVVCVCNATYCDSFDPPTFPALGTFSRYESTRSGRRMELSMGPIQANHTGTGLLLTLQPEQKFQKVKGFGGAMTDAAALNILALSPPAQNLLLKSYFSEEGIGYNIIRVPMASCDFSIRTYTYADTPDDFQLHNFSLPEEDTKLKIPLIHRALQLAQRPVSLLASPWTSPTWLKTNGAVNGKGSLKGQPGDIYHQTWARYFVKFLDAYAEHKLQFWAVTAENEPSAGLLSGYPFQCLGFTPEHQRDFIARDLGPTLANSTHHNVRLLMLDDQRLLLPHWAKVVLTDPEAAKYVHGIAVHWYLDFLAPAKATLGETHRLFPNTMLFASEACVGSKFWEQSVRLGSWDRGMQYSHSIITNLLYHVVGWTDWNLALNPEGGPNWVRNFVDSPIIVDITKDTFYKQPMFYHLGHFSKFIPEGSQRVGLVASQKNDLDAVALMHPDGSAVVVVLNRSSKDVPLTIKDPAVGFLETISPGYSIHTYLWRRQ
# Cytochrome P450 1A2 (Homo sapiens), sequence (P05177 whole entry, looked up): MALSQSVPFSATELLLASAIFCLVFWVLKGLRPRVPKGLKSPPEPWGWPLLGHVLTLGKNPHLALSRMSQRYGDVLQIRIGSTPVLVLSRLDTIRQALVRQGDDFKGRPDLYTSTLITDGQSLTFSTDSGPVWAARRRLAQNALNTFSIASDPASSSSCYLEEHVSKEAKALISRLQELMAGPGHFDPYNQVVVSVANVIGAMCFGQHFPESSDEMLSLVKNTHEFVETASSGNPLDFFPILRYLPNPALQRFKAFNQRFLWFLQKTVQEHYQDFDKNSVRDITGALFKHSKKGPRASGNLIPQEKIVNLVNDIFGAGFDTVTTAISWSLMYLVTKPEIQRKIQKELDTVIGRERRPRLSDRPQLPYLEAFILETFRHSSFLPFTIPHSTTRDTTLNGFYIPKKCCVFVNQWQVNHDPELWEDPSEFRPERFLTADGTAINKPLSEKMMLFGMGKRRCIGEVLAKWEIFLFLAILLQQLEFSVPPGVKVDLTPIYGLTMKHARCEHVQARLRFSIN
# Cytochrome P450 2C19 (Homo sapiens), sequence (P33261 whole entry, looked up): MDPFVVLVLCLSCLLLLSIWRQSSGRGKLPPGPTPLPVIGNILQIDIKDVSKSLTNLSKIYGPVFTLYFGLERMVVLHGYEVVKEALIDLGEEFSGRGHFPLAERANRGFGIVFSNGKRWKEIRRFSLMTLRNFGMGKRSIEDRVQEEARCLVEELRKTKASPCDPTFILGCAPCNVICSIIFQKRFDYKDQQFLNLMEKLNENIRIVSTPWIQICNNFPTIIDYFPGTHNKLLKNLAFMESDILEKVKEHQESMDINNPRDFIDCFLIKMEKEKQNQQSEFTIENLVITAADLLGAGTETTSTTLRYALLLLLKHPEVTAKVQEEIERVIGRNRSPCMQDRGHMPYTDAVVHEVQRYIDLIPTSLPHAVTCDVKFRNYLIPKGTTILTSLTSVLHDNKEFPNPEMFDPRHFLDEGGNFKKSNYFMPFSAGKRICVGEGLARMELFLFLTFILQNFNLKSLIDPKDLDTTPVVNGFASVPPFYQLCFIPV
Structure (SMILES),Potency [1] [µM],"activity change, negative = inhibition [2] [%]",Potency [3],"activity change, negative = inhibition [4] [%]","activity, negative = inhibition [5] [%]",Potency [6] [µM],Potency [7] [µM],Potency [8],Potency [9],"activity change, negative = inhibition [10]","activity change, negative = inhibition [3]",Potency [11],Potency [12],Potency [10],Potency [13],Potency [14]
COc1ccc2c(Cl)cc(NC(=S)Nc3ccccc3)nc2c1,10.6,9.58,0.398 µM (active),12.1,2.27,> 46,> 9.22,inactive,inactive,67.2% [at 11.4 µM],,,,,,
CC(C)[C@@H]1OC(=O)C=CC=CC=CC=CC=CC[C@@H](O)[C@H](C)[C@@H](O)C[C@H](O)C[C@H](O)C[C@H](O)C[C@H](O)C[C@H](O)C[C@H](O)C=C[C@@H]1C,> 11.4,1.06,,9.95,8,> 46,> 9.22,inactive,inactive,,-2.1% [at 2.29 µM],inactive,inactive,,,
COc1ccc([C@@H](Nc2ncccn2)c2cc3c(cc2O)OCO3)cc1,> 11.4,-6.22,,17.5,-1.19,> 46,> 9.22,inactive,inactive,,-14.3% [at 2.29 µM],3.16 µM (active),0.316 µM (active),2.51 µM (active),,
O=C(C[C@@H]1C=Cc2ccccc2N1C(=O)c1ccccc1)c1ccccc1,> 11.4,-6.74,,-22.9,-9.68,> 46,> 9.22,inactive,inactive,,-23.2% [at 2.29 µM],2.51 µM (active),0.501 µM (active),3.98 µM (active),,
CCCCSCc1nc2nc(Cl)c(Cl)nc2[nH]1,> 11.4,-2.19,3.16 µM (active),-24.8,-21.2,> 46,> 9.22,inactive,inactive,,,0.501 µM (active),2 µM (active),,,
c1ccc2c(c1)-c1nc3ccccc3cc1[C@H]2N1CCOCC1,> 11.4,-6.79,1.26 µM (active),-6.28,7.66,> 46,> 9.22,inactive,inactive,,,,,2.51 µM (active),,
Cn1ncc2c(NCCc3ccccc3)nc(Cl)nc21,> 11.4,-2.77,2.51 µM (active),2.58,-19.5,> 46,> 9.22,inactive,inactive,,,,0.126 µM (active),2 µM (active),inactive,0.126 µM (active)
Cc1ccc(S(=O)(=O)Nc2cc(=O)[nH]c3c2CCC3)cc1,> 11.4,6.25,3.98 µM (active),9.14,-3.68,> 46,> 9.22,inactive,inactive,,,,0.631 µM (active),3.16 µM (active),inactive,
O=S(=O)(c1cnccc1N1CCN(CCO)CC1)N1CCCC1,> 11.4,7.47,,4.17,8.84,> 46,> 9.22,inactive,inactive,,-8.3% [at 2.29 µM],,,3.98 µM (active),inactive,
CC1=C/C(=C(/c2ccc(O)c(C)c2)c2ccccc2C(=O)O)C=CC1=O,> 11.4,12.7,3.16 µM (active),-5.21,4.74,> 46,> 9.22,inactive,inactive,,,,0.0032 µM (active),1.58 µM (active),inactive,1.58 µM (active)
OCCNc1ncnc2nc[nH]c12,> 11.4,7.92,inactive,9,2.92,> 46,> 9.22,inactive,inactive,,,,,,inactive,
Nc1nc(SC/C=C\c2ccccc2)c2[nH]cnc2n1,> 11.4,6.66,5.01 µM (active),24.8,1.2,> 46,> 9.22,inactive,inactive,,,,1.58 µM (active),2.51 µM (active),inactive,
Nc1n[nH]c2ccccc12,> 11.4,-6.63,,3.29,-1.94,> 46,> 9.22,inactive,inactive,,-9.1% [at 2.29 µM],,,,inactive,
O=C(CC(=O)c1ccncc1)c1ccccc1,> 11.4,4.49,0.1 µM (active),13.8,4.76,> 46,> 9.22,inactive,inactive,,,,0.398 µM (active),3.16 µM (active),,
c1ccc(C[C@@H](Nc2cccnc2)c2ccccc2)cc1,> 11.4,5.71,0.2 µM (active),-11.2,-4.39,> 46,> 9.22,inactive,inactive,,,,,3.16 µM (active),inactive,
CN[C@@H](c1ccncc1)[C@@H](NC)c1ccncc1,> 11.4,11.4,inactive,-1.07,-0.841,> 46,> 9.22,inactive,inactive,,,,,5.01 µM (active),inactive,
Nc1nc(SCCc2ccccc2)c2[nH]cnc2n1,> 11.4,-4.07,3.16 µM (active),15.6,-1.34,> 46,> 9.22,inactive,inactive,,,,0.631 µM (active),2.51 µM (active),inactive,
CC(C)(C)C(=O)[C@H]([C@@H](c1ccccc1)N1CCOCC1)N1CCOCC1,> 11.4,0.675,inactive,16.7,2.4,> 46,> 9.22,inactive,inactive,,,,,2.51 µM (active),inactive,
N/N=C1/c2ccccc2N[C@H]1OC(=O)Nc1cccc(Cl)c1,> 11.4,-17.3,0.794 µM (active),-19.2,-0.394,> 46,> 9.22,inactive,inactive,,,,,,inactive,
CN(C)c1ccc(/C=N\NC(=O)c2cnc3ccccc3c2)cc1,> 11.4,-12.8,1.58 µM (active),1.4,-7.11,> 46,> 9.22,inactive,inactive,,,,,,inactive,
N#CCCSC(=S)[C@H]1CCCC1=N,> 11.4,13.5,3.16 µM (active),-9.46,-9.66,> 46,> 9.22,inactive,inactive,,,,,,inactive,
CC1=NN(C(=O)c2ccncc2)C(=O)[C@@H]1N=Nc1ccc2ccccc2c1,> 11.4,-15.6,0.158 µM (active),11.9,-4.73,> 46,> 9.22,inactive,inactive,,,,,,inactive,
C/C(=N/Nc1ccc2ccccc2n1)c1ccccc1O,> 11.4,5.21,1.58 µM (active),2.32,7.92,> 46,> 9.22,inactive,inactive,,,,,3.16 µM (active),inactive,0.794 µM (active)
O=[N+]([O-])c1cc(Cl)cc2c1nc(NCCO)c1ccccc12,> 11.4,-24,0.02 µM (active),22.6,-3.56,> 46,> 9.22,inactive,inactive,,,,,,inactive,
c1cc(CNCCN2CCNCC2)ccn1,> 11.4,-6.63,inactive,3.58,-1.72,> 46,> 9.22,inactive,inactive,,,,,,inactive,
Cc1ccc2nc(CC(=O)c3ccc4ccccc4c3)c(=O)[nH]c2c1,> 11.4,6.36,2 µM (active),-17.8,12.1,> 46,> 9.22,inactive,inactive,,,,,,inactive,
Cn1c(=O)c2[nH]c(CCCCc3nc4c([nH]3)c(=O)n(C)c(=S)n4C)nc2n(C)c1=S,> 11.4,1.54,,-2.84,-5.06,> 46,> 9.22,inactive,inactive,,-13.8% [at 2.29 µM],,inactive,1.26 µM (active),inactive,
